Compounds without any hit were thinned out: in the full panel of roughly 83,000, 20% have a hit.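 Percent growth is the endpoint: 0 to 100 indicates growth inhibition (40 means 60% inhibition), 0 means no net growth, and negative values indicate cell death.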 A number with no mark means an inactive call. Activity calls are given as the source filed them. How the source made its calls: active means growth percent below 10; inactive means the rest.
Assays:
Experiment in all cases: NCI-60 one-dose screen, 48 h (100 = growth as untreated, 0 = no growth, -100 = all killed)
Settings in all cases: 10 µM unless noted
T-47D breast = tested on: T-47D breast
BT-549 breast = tested on: BT-549 breast
MDA-MB-435 melanoma = tested on: MDA-MB-435 melanoma
SW-620 colon = tested on: SW-620 colon
HCT-116 colon = tested on: HCT-116 colon
HCC-2998 colon = tested on: HCC-2998 colon
KM12 colon = tested on: KM12 colon
MDA-MB-468 breast = tested on: MDA-MB-468 breast
MCF7 breast = tested on: MCF7 breast

SMILES	growth (T-47D breast)	growth (BT-549 breast)	growth (MDA-MB-435 melanoma)	growth (SW-620 colon)	growth (HCT-116 colon)	growth (HCC-2998 colon)	growth (KM12 colon)	growth (MDA-MB-468 breast)	growth (MCF7 breast)
COc1ccc(/C=C/c2nc3ccccc3c(=O)n2CC(=O)Nc2ccccc2)cc1	-20.4% (active)	98.5%	85.2%	61.6%	21%	80.2%	66.9%	55.7%	
Oc1ccc(Cl)c(Nc2ncnc3c2cnn3CC(Cl)c2ccc(Br)cc2)c1 (stereo unspecified)	32.9%		57.7%	67.1%	40.8%	98.3%	85.9%	26.2%	49.7%
Cc1ccc(O)cc1Nc1nc(SCCN2CCOCC2)nc2c1cnn2CC(Cl)c1ccc(Br)cc1 (stereo unspecified)	-2.49% (active)		12.6%	32.9%	2.84% (active)	1.63% (active)	17%	-55.7% (active)	5.88% (active)
Oc1ccc(Cl)c(Nc2nc(SCCN3CCOCC3)nc3c2cnn3CC(Cl)c2ccc(Br)cc2)c1 (stereo unspecified)	0% (active)		12%	30.4%	13.8%	9.56% (active)	17.1%	-26.7% (active)	5.55% (active)
COc1ccc2[nH]cc(-c3cc(N)n4nc(-c5c[nH]c6ccccc56)cc4n3)c2c1	-21.8% (active)		-79% (active)	-70.4% (active)	-82.1% (active)	-76.2% (active)	-48.8% (active)	-67.8% (active)	-81.6% (active)
Nc1cc(-c2c[nH]c3ccc(Cl)cc23)nc2cc(-c3c[nH]c4ccccc34)nn12	-5.16% (active)		-51% (active)	-79.6% (active)	-83.9% (active)	-81.2% (active)	-70.5% (active)	-72.3% (active)	-68.3% (active)
COC(=O)c1cc(C(=O)CBr)n2c1ccc1c3ccccc3ccc12	57.7%		74.9%	55.4%	35.6%	62.5%	84%	48.8%	6.75% (active)
ClC(Cn1ncc2c(Nc3cccc(Br)c3)nc(SCCN3CCOCC3)nc21)c1ccc(Br)cc1 (stereo unspecified)	-2.99% (active)		-4.97% (active)	-32.1% (active)	6.22% (active)	3.46% (active)	-20% (active)	-18% (active)	
O=C(OCCOCCO)N(c1cccc(Br)c1)c1nc(SCCN2CCOCC2)nc2c1cnn2CC(Cl)c1ccc(Br)cc1 (stereo unspecified)	13.6%		9.72% (active)	17.8%	10.8%	12%	-8.97% (active)	-2.54% (active)	4.77% (active)
Nc1ccc(-c2ccc3ncnc(N4CCc5cc(F)c(Cl)cc54)c3c2)cn1	10.7%	-9.19% (active)	28%	55.8%	-52.9% (active)	38.2%	35.6%	-78% (active)	
CCN1C(=O)N(CC)C2NNC(Sc3c(C(=O)O)c4ccccc4n(CCC(C)C)c3=O)=NC21 (stereo unspecified)	73.5%		-53.6% (active)	28.4%	3.95% (active)	3.88% (active)	21.3%	7.98% (active)	9.16% (active)
CC(C)(C)C(=O)C1CC(C#N)=C2C=Cc3c(ccc4ccccc34)N21 (stereo unspecified)	72.8%		97.9%	102%	93.1%	99.7%	97%	96.2%	63%
NC(=Nc1ccc(OCCCCCCCCn2cnnn2)cc1)c1ccccc1	45.6%	18.9%		22.5%	15.2%	17.1%	10.5%	20.9%	13.4%
COc1ccc2c(c1)c(-c1cc(N)n3nc(-c4c[nH]c5ccccc45)cc3n1)cn2C	-63.5% (active)		-74% (active)	-89.5% (active)	-85.9% (active)	-80.6% (active)	-74.8% (active)	-73.8% (active)	-72% (active)

Reference: PubChem BioAssay (NCI)
